Test results taken from PubChem BioAssay (EPA / NIEHS).
Records with an inconclusive call do not appear. Activity calls are given as the source filed them. The calls were made as follows: active = hit-call score of the fitted dose curve at least 0.9, where 1 is the maximum; inconclusive = response in the unintended direction; inactive = score below 0.9. Where a SMILES comes first, the peptide text is derived from it. Bridges are numbered along the chain shown (N, C = ends). [ ]: non-standard residue; d: D form. hArg = N=C(N)NCCCC[C@H](N)C(=O)O; Mpa = O=C(O)CCS

Molecular target: Cellular tumor antigen p53 (Homo sapiens) (UniProt P04637)
Test: TOX21_p53_BLA_p5_ratio: Tox21 HCT-116 p53 Agonism Beta-lactamase Assay, Ratio, Phase 5 (AID 2283599)
Method in brief: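 Beta-lactamase reporter ratio (blue 460 nm over green 530 nm, 405 nm excitation) after 2 h CCF4-AM loading, in HCT-116 cells exposed 16 h at 37 C to compounds pinned at 217-fold dilution. Increases relative to DMSO baseline scored.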

Cellular tumor antigen p53 (Homo sapiens), sequence (P04637 whole entry, looked up): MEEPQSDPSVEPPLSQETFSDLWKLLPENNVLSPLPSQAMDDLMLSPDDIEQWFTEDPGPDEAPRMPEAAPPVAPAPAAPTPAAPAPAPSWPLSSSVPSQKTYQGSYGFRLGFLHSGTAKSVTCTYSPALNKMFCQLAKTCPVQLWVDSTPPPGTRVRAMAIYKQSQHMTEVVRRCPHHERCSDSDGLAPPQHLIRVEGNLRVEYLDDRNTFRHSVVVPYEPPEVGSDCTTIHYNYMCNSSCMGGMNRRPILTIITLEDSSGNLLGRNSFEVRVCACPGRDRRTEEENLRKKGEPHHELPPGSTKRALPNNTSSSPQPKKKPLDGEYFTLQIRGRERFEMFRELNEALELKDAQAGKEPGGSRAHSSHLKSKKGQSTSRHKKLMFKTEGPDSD

| SMILES | outcome |
| --- | --- |
| CC(=NCc1ccccc1)c1ccccc1O | inactive |
| O=C1c2ccccc2C(=O)C1c1ccccc1 | inactive |
| CCOc1ccc2ccccc2c1C(=O)N[C@@H]1C(=O)N2[C@@H]1SC(C)(C)[C@@H]2C(=O)O | inactive |
| C[C@H](O)C(=O)Nc1c(I)c(C(=O)NC(CO)CO)c(I)c(C(=O)NC(CO)CO)c1I | inactive |
| Nc1nc2c(ncn2COCCO)c(=O)[nH]1 | inactive |
| CC1CCCC(C)N1NC(=O)c1ccc(Cl)c(S(N)(=O)=O)c1 (stereo unspecified) | inactive |
| Nc1ccc(Cl)cc1[N+](=O)[O-] | inactive |
| C=CC(=O)OCCOCCOC(=O)C=C | inactive |
| CC(=O)N[C@@H](CC(=O)N[C@@H](CCC(=O)O)C(=O)O)C(=O)O | inactive |
| CNCC(=O)N[C@@H](CCCN=C(N)N)C(=O)N[C@H](C(=O)N[C@@H](Cc1ccc(O)cc1)C(=O)N[C@H](C(=O)N[C@@H](Cc1cnc[nH]1)C(=O)N1CCC[C@H]1C(=O)N[C@@H](C)C(=O)O)C(C)C)C(C)C | inactive |
| FC1(F)C(F)(F)C(F)(F)C2(F)C(F)(F)C(F)(F)C(F)(F)C(F)(F)C2(F)C1(F)F (stereo unspecified) | inactive |
| O=C(O)Cc1csc(-c2ccc(Cl)cc2)n1 | inactive |
| C[C@]12CC[C@@H]3c4ccc(OC(=O)c5ccccc5)cc4CC[C@H]3[C@@H]1CC[C@@H]2O | inactive |
| CC(C)(C)c1ccc(C=O)cc1 | inactive |
| CN1CCN(C(c2ccccc2)c2ccccc2)CC1 | inactive |
| CC(C)NC[C@@H](O)COc1cccc2ccccc12 | inactive |
| OCC1(CO)COC(C(Cl)(Cl)Cl)OC1 | inactive |
| CC(C)CCC[C@@H](C)[C@H]1CC(=O)C2=C3CC[C@H]4C[C@@H](O)CC[C@]4(C)[C@H]3CC[C@@]21C | inactive |

| SMILES | outcome |
| --- | --- |
| C[C@H]1NCc2cc(-c3ccc4c(=O)c(C(=O)O)cn(C5CC5)c4c3OC(F)F)ccc21 | inactive |
| Cl.Cl.N.N.[Cl-].[Cl-].[Pt+2] | inactive |
| Clc1ccc2nsnc2c1NC1=NCCN1 | inactive |
| CC[C@H]1OC(=O)C[C@@H](O)[C@H](C)[C@@H](O[C@@H]2O[C@H](C)[C@@H](O)[C@H](N(C)C)[C@H]2O)[C@@H](CCN2C[C@H](C)C[C@H](C)C2)C[C@@H](C)C(=O)/C=C/C(C)=C/[C@@H]1CO[C@@H]1O[C@H](C)[C@@H](O)[C@@H](OC)[C@H]1OC | inactive |
| NC[C@H]1O[C@H](O[C@H]2[C@H](O)[C@@H](O[C@H]3O[C@H](CO)[C@@H](O)[C@H](N)[C@H]3O)[C@H](N)C[C@@H]2N)[C@H](N)[C@@H](O)[C@@H]1O | inactive |
| CC(Oc1ccccc1)C(=O)N[C@@H]1C(=O)N2[C@@H]1SC(C)(C)[C@@H]2C(=O)O (stereo partly specified) | inactive |
| CCC1NC(=O)c2cc(S(N)(=O)=O)c(Cl)cc2N1 (stereo unspecified) | inactive |
| CC(C)C[C@H](NC(=O)[C@@H](Cc1c[nH]c2ccccc12)NC(=O)[C@H](Cc1ccc(O)cc1)NC(=O)[C@H](CO)NC(=O)[C@H](Cc1c[nH]c2ccccc12)NC(=O)[C@H](Cc1cnc[nH]1)NC(=O)[C@@H]1CCC(=O)N1)C(=O)N[C@@H](CCCN=C(N)N)C(=O)N1CCC[C@@H]1C(=O)NCC(N)=O | inactive |
| O=C(COCCOCCOCC(=O)Nc1c(I)cc(I)c(C(=O)O)c1I)Nc1c(I)cc(I)c(C(=O)O)c1I | inactive |
| COc1ccc(NS(=O)(=O)c2ccc(N)cc2)nn1 | inactive |
| C=CCSSSCC=C | inactive |
| O=C1OC(=O)c2cccc3cccc1c23 | inactive |
| OCC(O)CN1CCN(c2ccccc2)CC1 (stereo unspecified) | inactive |
| CCC=O | inactive |
| NC(=O)[C@@H]1CSSCCC(=O)N[C@@H](CCCCN=C(N)N)C(=O)NCC(=O)N[C@@H](CC(=O)O)C(=O)N[C@H](Cc2c[nH]c3ccccc23)C(=O)N2CCC[C@H]2C(=O)N1 ([Mpa][hArg]GD[dW]PC-NH2; disulfide 1-7) | inactive |
| C[C@@H](O)C(=O)O | inactive |
| CCOC(=O)c1ccc(OC(=O)CCCCCN=C(N)N)cc1 | inactive |
| O=Nc1ccc(NO)cc1 | inactive |
